Records with an inconclusive call do not appear. The source made the active and inactive calls. The call rests on the fitted dose curve; in most records, active means well fitted curve in the direction sought with a large enough effect; inconclusive means small, poorly fitted or top-dose-only effect, or another doubt; inactive means no such curve, though single readings can be large or run the other way.

Chain of phosphoglycerate mutase (Leishmania major) (Q4Q090 1-553): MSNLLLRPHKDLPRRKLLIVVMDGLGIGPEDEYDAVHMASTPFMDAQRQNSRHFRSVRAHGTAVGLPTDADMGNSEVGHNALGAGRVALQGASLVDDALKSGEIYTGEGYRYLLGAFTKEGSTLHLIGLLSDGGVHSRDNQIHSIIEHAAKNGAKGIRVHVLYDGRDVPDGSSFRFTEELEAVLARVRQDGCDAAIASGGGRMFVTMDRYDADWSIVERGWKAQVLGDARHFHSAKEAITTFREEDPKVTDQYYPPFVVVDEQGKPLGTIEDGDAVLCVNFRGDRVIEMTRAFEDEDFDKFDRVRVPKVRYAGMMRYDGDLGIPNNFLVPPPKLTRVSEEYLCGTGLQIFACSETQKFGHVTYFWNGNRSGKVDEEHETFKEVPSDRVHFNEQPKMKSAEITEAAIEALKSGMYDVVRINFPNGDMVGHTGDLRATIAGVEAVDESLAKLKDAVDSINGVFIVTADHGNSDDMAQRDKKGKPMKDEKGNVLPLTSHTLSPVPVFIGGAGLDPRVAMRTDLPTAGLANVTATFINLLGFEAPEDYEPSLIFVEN

The assay has as its target phosphoglycerate mutase (Leishmania major) (UniProt Q4Q090). The assay can be described thus: qHTS Validation Assay to Find Inhibitors of Phosphoglycerate Mutase (AID 504548). As to conditions: biochemical enzyme activity; series mostly up to 57.5 µM. An excerpt: NIH Molecular Libraries Probe Production Network [MLPCN]
NIH Chemical Genomics Center [NCGC]
PI Name: Malcolm Walkinshaw, University of Edinburgh
Several species of the Trypanosomatidae family of parasitic protozoans cause a spectrum of diseases throughout the tropical and subtropical world. Sleeping sickness, caused by two subspecies of Trypanosoma brucei, is endemic to areas of sub-Saharan Africa, while Chagas disease, a manifestation of Trypanosoma cruzi infection, is prevalent throughout Central and South America. In addition, many species of Leishmania are responsible for a range of cutaneous and visceral diseases, causing ulcers, destructive lesions and kalaazar, a lethal infection of the viscera. Collectively, these organisms infect 30 million people worldwide (~500 million live in endemic areas), and account for ~130,000 deaths annually. Given their debilitating and prevalent nature, trypanosomatid parasites impose a heavy medical, economic and social burden on entire populations, primarily in the developing world. The problem is further exacerbated by the fact that existing treatments have progressed little in the past 50 years, and current drugs show high toxicity and poor efficacy.
Blood-stream stages of T. brucei are entirely dependent on glycolysis as a source of ATP, and the tricarboxylic acid cycle and oxidative phosphorylation are both repressed. Glycolysis in axenically cultured T. cruzi, representing the intracellular pathogenic stage, is also essential for these parasites. […] Previous studies have shown that the glycolytic enzyme, phosphoglycerate mutase (PGAM), is a viable target for drugs to kill these parasites. […] Furthermore, the cobalt centers present within PGAM are only found in trypanosomatid and plant PGAMs, and are known to be required for activity, thereby providing an additional target. Moreover, trypanosomatid PGAMs are completely different from the enzyme that performs the same function in humans: the parasite and host enzymes share no structural or even mechanistic features; specificity is therefore unlikely to be an issue.
NCGC Assay Protocol Summary:
Briefly, 3ul of substrate buffer (all columns) are dispensed into Greiner white solid bottom 1536-well assay plates. Compounds are then transferred via Kalypsys pin tool equipped with 1536-pin array (10nl slotted pins, V&P Scientific, San Diego, CA). Following addition of compound, 1ul of Lm PGAM (1.25nM final concentration, columns […]) is added to initiate the reaction; columns 3-4 receive only TEA buffer as negative controls. The plates are then incubated at room temperature for 45 minutes. Kinase-GloPlus reagent is added (2ul) and plates incubated for 10 minutes, before being transferred to a ViewLux high-throughput CCD imager (PerkinElmer) wherein single end-point measurements of luminescence are acquired using a clear filter. All reagents are diluted in an assay buffer consisting of 100 mM TEA (pH 7.6), 5 mM MgCl2 and 0.01% Tween-20.
(In general: Quantitative high-throughput screening tests each substance at several concentrations.)
As to `OC(CCN1CCCCC1)(c1ccccc1)C1CC2C=CC1C2` (stereo not given), the call was inactive. With `Cc1cccc(-c2[nH]c(C(C)(C)C)nc2-c2ccc3nccnc3c2)n1`, the compound was classed as inactive. Consider `NC(=O)c1cnccn1`, for which the result was inactive. Under `CC(C)(Sc1ccc(CCN(CCCCC2CCCCC2)C(=O)NC2CCCCC2)cc1)C(=O)O` stands “inactive”.

As for `Nc1ncnc2nc(-c3ccc(N4CCOCC4)nc3)cc(-c3cccc(Br)c3)c12`, the compound was called inactive. The same measure for `O=C(O)COCCN1CCN(C(c2ccccc2)c2ccc(Cl)cc2)CC1` (stereo not given): “inactive”; for `O=C1CCC(N2C(=O)c3ccccc3C2=O)C(=O)N1` (stereo not given): “inactive”. As for `CCC(C)N(C)C(=O)c1cc2ccccc2c(-c2ccccc2Cl)n1` (stereo not given), the compound was called inactive. `CNC[C@H](O)c1cccc(O)c1`: the result was inactive.

With `CC(=O)Oc1ccccc1C(=O)O`, the compound was called inactive.

Take `Cc1cnc(NC(=O)C2=C(O)c3ccccc3S(=O)(=O)N2C)s1`: the call was inactive. The same measure for `Nc1nc2c(ncn2COCCO)c(=O)[nH]1`: “inactive”; for `CC(C)(C)NCC(O)c1ccc(O)c(CO)c1` (stereo not given): “inactive”. Under `CCOC(=O)C1=C[C@]2(CC)CCCN3CCc4c(n1c1ccccc41)[C@@H]32` stands “inactive”.

For `CC(C)C[C@H](NC(=O)[C@@H](O)[C@H](N)Cc1ccccc1)C(=O)O`, the compound was classed as inactive. The same measure for `CCCC(CCC)C(=O)O`: “inactive”; for `Nc1ccc(S(=O)(=O)Nc2ccnn2-c2ccccc2)cc1`: “inactive”; for `Cc1[nH]c(=O)c(C#N)cc1-c1ccc2nccn2c1`: “inactive”. Take `N=c1nc(N2CCCCC2)cc(N)n1O`: the compound was called inactive. In the case of `Cc1ccc(N(CC2=NCCN2)c2cccc(O)c2)cc1`, the outcome was inactive. Under `NCCCC(N)(C(=O)O)C(F)F` (stereo not given) stands “inactive”. Under `Clc1cccc(Cl)c1NC1=NCCN1` stands “inactive”; under `NC[C@H](O)c1ccc(O)c(O)c1`, “inactive”; under `N[C@@H]1CONC1=O`, “inactive”. The same measure for `NNCCc1ccccc1`: “inactive”; for `Cn1cnc([N+](=O)[O-])c1Sc1ncnc2nc[nH]c12`: “inactive”. Regarding `O=c1[nH]cnc2[nH]ncc12`, the outcome was inactive. For the compound `Cc1cn[nH]c1`, the compound was called inactive.

Regarding `C1COC(NC(C2CC2)C2CC2)=N1`, the result was inactive. For `Oc1ccc(C2CNCCc3c2cc(O)c(O)c3Cl)cc1` (stereo not given), the compound was classed as inactive.

For the compound `c1ccc([C@H]2CN3CCSC3=N2)cc1`, the outcome was inactive. As to `CCOC(=O)N1CCC(=C2c3ccc(Cl)cc3CCc3cccnc32)CC1`, the compound was called inactive.

Consider `CC(C)NCC(O)COc1ccc(COCCOC(C)C)cc1` (stereo not given), for which the outcome was inactive. Under `O=NN(CCCl)C(=O)NCCCl` stands “inactive”; under `CC(C[N+](C)(C)C)OC(N)=O` (stereo not given), “inactive”; under `CN1CCN(CCCN2c3ccccc3Sc3ccc(C(F)(F)F)cc32)CC1`, “inactive”. On to `O=c1n(CCCN2CCN(c3cccc(Cl)c3)CC2)nc2ccccn12`, for which the compound was classed as inactive. The same measure for `C[C@]12CCC(=O)C=C1CC[C@@H]1[C@@H]2[C@@H](O)C[C@@]2(C)[C@H]1CC[C@]2(O)C(=O)CO`: “inactive”; for `NS(=O)(=O)c1cc2c(cc1Cl)NC=NS2(=O)=O`: “inactive”. With `O=C(Nc1nc2ccccc2n1CCN1CCOCC1)c1cccc([N+](=O)[O-])c1`, the result was inactive.

The record behind these values is PubChem BioAssay (NCATS).
